For assay [1], the system named is Klebsiella pneumoniae. As to conditions: Concentration 32 ug.mL-1;; ASSAY_TEST Inhibition of Bacterial Growth; detection method Absorption (OD600); MEDIA CAMHB; plate type 384well; NBS; CORNING #3640; time 18 hr.
Assay [2] concerns Candida albicans. As to conditions: Concentration 32 ug.mL-1; ASSAY_TEST Inhibition of Fungal Growth; detection method Absorption (OD530).
In assay [3] the test system is Cryptococcus neoformans. As to conditions: Concentration 32 ug.mL-1; ASSAY_TEST Inhibition of Fungal Growth; detection method Resazurin; Absorption (OD600-OD570); plate type 384well; NBS; CORNING #3640. For orientation: Alamar Blue is a resazurin reagent that responds to reducing activity.

Potency and affinity values are given separately.

Regarding `O=C(CSc1nnc2c(=O)n(-c3ccc(F)c(F)c3)ccn12)c1cccc(Cl)c1`, the Inhibition (as a rule, the drop in the measured response relative to a control, in per cent) in assay [1] is on record as 12.31%; in assay [2], 1.86%; in assay [3] it was -8.13%.
Take `COc1ccc(NC(=O)Cn2nc3c(N4CC(C)CC(C)C4)nccn3c2=O)c(OC)c1` (stereo not given): the Inhibition in assay [1] is reported as 17.76%; in assay [2], 1.51%; in assay [3] it was -7.52%.
In the case of `CCC(C)NC(=O)CCn1c(=O)c2ccccc2n2c(=O)n(CC(=O)NCc3cccs3)nc12` (stereo not given), the Inhibition in assay [1] was 12.47%; in assay [2] it was 0.11%; in assay [3], -24.13%.
Regarding `CCCCn1c(=O)c2sccc2n2c(=O)n(CC(=O)c3ccc(C)cc3C)nc12`, the Inhibition is 10.99% in assay [1], -0.48% in assay [2] and -20% in assay [3].
For the compound `Cc1cc(C)c(NC(=O)Cn2nc3c(N4CCN(c5ccccc5)CC4)nccn3c2=O)c(C)c1`, the Inhibition in assay [1] is 10.19%; in assay [2] it was 11.4%; in assay [3], -7.74%.
For the compound `Cc1cc(C)c(NC(=O)Cn2nc3c(SCc4ccc(Cl)cc4)nccn3c2=O)c(C)c1`, the values for the Inhibition in assay [1], in assay [2] and in assay [3] were 8.66%, 25.19% and -17.24%, respectively.
`CCCn1c(=O)c2sccc2n2c(CCC(=O)NC(C)C34CC5CC(CC(C5)C3)C4)nnc12` (stereo not given): the Inhibition in assay [1] was 1.34%; in assay [2] it was 7.2%; in assay [3] it was -25.73%.
Consider `COc1ccc(NC(=O)CSc2nc3ccccc3n3c(C(C)C)nnc23)c(OC)c1`, for which the Inhibition is reported as 7.3% in assay [1], 2.71% in assay [2] and -21.27% in assay [3].
For `CCOc1ccc(-n2ccn3c(SCC(=O)c4c(C)[nH]c5ccccc45)nnc3c2=O)cc1`, in that order: 3.78%, 2.22% and -13.8%.
For `COc1ccc(NC(=O)Cn2nc3ccc(SC4CCCCC4)nn3c2=O)c(OC)c1`, the Inhibition in assay [1] is on record as 4.32%; in assay [2], -0.43%; in assay [3] it was -25.29%.
For `Cc1nnc2c(S(=O)(=O)N(Cc3cc(F)cc(F)c3)c3cccc(F)c3)cccn12`, in that order: 4.57%, 6.53% and -8.02%.
On to `Cc1cccc(N(C)C(=O)Cn2nc3cc(C)nc(Nc4ccc(F)c(C)c4)n3c2=O)c1`, for which the Inhibition in assay [1] is listed as 4.58%; in assay [2], 2.18%; in assay [3], -4.41%.
In the case of `CCC(Sc1nnc2c(=O)n(-c3cccc(OC)c3)ccn12)C(=O)Nc1cc(C)ccc1C` (stereo not given), the Inhibition in assay [1] was 11.08%; in assay [2] it was 1.67%; in assay [3] it was -10.57%.
Taken in the same sequence, the figures for `CCCCOc1ccc(-c2cc3c4nnc(SCC(=O)NCc5ccccc5)n4ccn3n2)cc1` were -0.43%, 3.39% and -8.72%.
For `CC(C)c1nnc2c(SCC(=O)Nc3ccccc3Br)nc3ccccc3n12`, in that order: 12.82%, 4.2% and -6.3%.
`COc1ccccc1N1CCN(C(=O)CSc2nc3ccccc3n3cnnc23)CC1`: the Inhibition is recorded as 8.29% in assay [1], 2.74% in assay [2] and -5.08% in assay [3].
In the case of `COc1ccc(NC(=O)Cn2nc3c(SC4CCCCC4)nccn3c2=O)cc1Cl`, the Inhibition in assay [1] is given as -2.37%; in assay [2], 10.68%; in assay [3], -22.74%.
Turning to `CCc1nnc2c(S(=O)(=O)N(Cc3ccc(OC)c(F)c3)c3ccccc3)cccn12`, the Inhibition is on record as 7.72% in assay [1], -1.05% in assay [2] and -3.11% in assay [3].
Taken in the same sequence, the figures for `O=C(Cn1nc2c(Oc3ccccc3)nccn2c1=O)Nc1ccc(F)cc1Cl` were 3.51%, 0.77% and -10.04%.
Taken in the same sequence, the figures for `COc1ccc(NC(=O)Cn2nc3c4cc(-c5cc(C)ccc5C)nn4ccn3c2=O)c(OC)c1` were 9.51%, 3.64% and -9.3%.
With `CCOc1ccc(-n2ccn3c(SCC(=O)c4cc(C)c(C)cc4C)nnc3c2=O)cc1`, the Inhibition is listed as 2.47% in assay [1], 2.99% in assay [2] and -7.59% in assay [3].
As for `O=C(CSc1nnc2c(=O)n(-c3cccc(F)c3)ccn12)Nc1ccc(Br)cc1`, the Inhibition in assay [1] is recorded as 9.48%; in assay [2], 6.65%; in assay [3], -9.7%.
As for `Cc1cc2nn(CC(=O)Nc3ccccc3)c(=O)n2c(Nc2ccc(C)c(F)c2)n1`, the Inhibition in assay [1] is 9.53%; in assay [2], 4.54%; in assay [3] it was -5.9%.
Take `CCCCn1c(=O)c2sccc2n2c(=O)n(CC(=O)c3ccc(OC)cc3)nc12`: the results for the Inhibition in assay [1], in assay [2] and in assay [3] were 1.02%, 4.16% and -36.83%, respectively.
Take `O=C(CSc1nc2ccccc2n2cnnc12)N1CCN(c2ccc(F)cc2)CC1`: the Inhibition in assay [1] is on record as 8.82%; in assay [2] it was 1.33%; in assay [3] it was 6.24%.
For `CCCn1c(=O)c2sccc2n2c(=O)n(CC(=O)c3cc(C)ccc3C)nc12`, in that order: 9.58%, 6.28% and -24.9%.
Regarding `N#CCn1nc2n(CCC(=O)NC3CCCCC3)c(=O)c3ccccc3n2c1=O`, the values for the Inhibition in assay [1], in assay [2] and in assay [3] were 0.53%, 1.95% and 1.45%, respectively.
For `Cc1cc(C)c(NC(=O)Cn2nc3c(Sc4cccc(F)c4)nccn3c2=O)c(C)c1`, the Inhibition in assay [1] was 9.01%; in assay [2], 0.95%; in assay [3], -7.48%.
For `Cc1ccccc1NC(=O)Cn1nc2c(SC3CCCCC3)nccn2c1=O`, the Inhibition is 5.55% in assay [1], -0.37% in assay [2] and -26.02% in assay [3].
Regarding `Cc1ccc2c(c1)N(C(=O)Cn1nc3ccc(SCc4ccc(Cl)cc4)nn3c1=O)CCO2`, the figures for the Inhibition in assay [1], in assay [2] and in assay [3] were 7.49%, 29.58% and -22.86%, respectively.

(Values after ChEMBL document CHEMBL4513146, “CO-ADD screening of Karazin Kharkiv National University (Ukraine) compounds”.)
